Reference: the supplement of paper PMC9399229
Structures can show the parent of a compound that is named as a salt. The full ranking holds about 1,900 compounds; the median of “relative cell viability (CellTiter-Glo), compound plus cabozantinib, relative to the cabozantinib arm (arm median 1.05; reference not stated)” is about 1.1, and the lowest 2% start at about 0.15. The full list was thinned out, with the lowest values kept by preference.

test system: Hep3B; experiment: relative cell viability (CellTiter-Glo), compound plus cabozantinib, relative to the cabozantinib arm (arm median 1.05; reference not stated) (fraction); higher = more viable cells (less growth inhibition); conditions: cabozantinib 2 µM; 4 days

SMILES	relative cell viability
O=C(c1cncc(Br)c1)N1CCC(N2CCCC2)CC1	1.16
COc1cc2c(cc1O)CC[C@@H]1[C@@H]2CC[C@]2(C)[C@@H](O)CC[C@@H]12 [2-Methoxyestradiol (2-MeOE2)]	1.06
CCCCCCCCCCCCCCCCO [1-Hexadecanol]	1.14
C[C@@H](Nc1cc(F)cc(F)c1)c1cc(C(=O)N(C)C)cc2c(=O)cc(N3CCOCC3)oc12	0.998
CCN(CC)CCNC(=O)c1ccc(N)cc1 [Procainamide HCl]	0.947
CCN(CC)Cc1ccc2cc(COC(=O)Nc3ccc(C(=O)NO)cc3)ccc2c1 [Givinostat (ITF2357)]	0.109
COc1ccc(Cn2ccc3ccc(C(=O)NO)cc32)cc1	0.91
COc1cc(NC(=O)c2ccccn2)ccc1Cl	1.05
CN(C)C(=S)NN=C(c1ccccn1)c1ccccn1	0.15
CCOC(=O)[C@H](CCc1ccccc1)N[C@@H](C)C(=O)N1CCC[C@H]1C(=O)O [Enalapril Maleate]	1.15
CC#CC(=O)N1CC[C@@H](n2c(=O)n(-c3ccc(Oc4ccccc4)cc3)c3c(N)ncnc32)C1	1.07
COC(=O)CC[C@H](NC(=O)[C@H](CC(=O)OC)NC(=O)OCc1ccccc1)C(=O)N[C@H](C(=O)N[C@@H](CC(=O)OC)C(=O)CF)C(C)C	1.09
CCCCC(=O)N(Cc1ccc(-c2ccccc2-c2nnn[nH]2)cc1)[C@H](C(=O)O)C(C)C [Valsartan]	1.2
COc1ccc(-c2nc(N3CCOCC3)c3sc(CN(C)c4ncc(C(=O)NO)cn4)cc3n2)cn1	0.181
Cn1cnc2c(F)c(Nc3ccc(Br)cc3Cl)c(C(=O)NOCCO)cc21 [Selumetinib (AZD6244)]	0.616
Cc1cc(Nc2ncc(Cl)c(Nc3ccccc3S(=O)(=O)C(C)C)n2)c(OC(C)C)cc1C1CCNCC1	0.122
COc1cc(N2CCC(N3CCN(C)CC3)CC2)ccc1Nc1ncnc(Nc2ccccc2S(=O)(=O)C(C)C)n1	1.09
NC(=S)N/N=C/c1ncccc1N [Triapine]	1.02
CC(=O)Nc1nc2c(Oc3cc(-c4ccc(C(F)(F)F)cc4)ncn3)cccc2s1	1.04
CN[C@H]1CN(c2ccc3c(=O)c(C(=O)O)cn(-c4nccs4)c3n2)C[C@@H]1OC [Voreloxin (SNS-595)]	0.968
CC/C(=C(\c1ccc(O)cc1)c1ccc(OCCNC)cc1)c1ccccc1 [Endoxifen HCl]	1.15
Oc1cc(O)c(Cl)cn1 [Gimeracil]	1
CNC(CC(=O)O)C(=O)O [NMDA (N-Methyl-D-aspartic acid)]	1.15
CO[C@H]1/C=C/O[C@@]2(C)Oc3c(C)c(O)c4c(O)c(c5c(nc6cc(C)ccn65)c4c3C2=O)NC(=O)/C(C)=C\C=C\[C@H](C)[C@H](O)[C@@H](C)[C@@H](O)[C@@H](C)[C@H](OC(C)=O)[C@@H]1C [Rifaximin]	0.91

SMILES	relative cell viability
C=CCc1cc(OC)c(O)c(C(=O)NCCO)c1 [Alibendol]	0.982
CC1(C)CC[C@]2(C(=O)O)CC[C@]3(C)C(=CC[C@@H]4[C@@]5(C)CC[C@H](O)C(C)(C)[C@@H]5CC[C@]43C)[C@@H]2C1 [Oleanolic Acid]	1.14
C=C1C(=O)[C@]23[C@H](O)[C@H]1CC[C@H]2[C@@]12CO[C@]3(O)[C@@H](O)[C@@H]1C(C)(C)CC[C@@H]2O [Oridonin]	1.11
Cc1csc(-c2nnc(Nc3ccc(Oc4ncccc4-c4ccnc(N)n4)cc3)c3ccccc23)c1	1
CCCNC(=O)Nc1ccc(Oc2ncnc3cc(OC)c(OC)cc23)cc1Cl	1.14
CCOc1cc2ncc(C#N)c(Nc3ccc(F)c(Cl)c3)c2cc1NC(=O)/C=C/CN(C)C [Pelitinib (EKB-569)]	0.9
CC(=O)C1=C(O)C=C2Oc3c(C(C)=O)c(O)c(C)c(O)c3C2(C)C1=O (single isomer, unassigned; (+)) [(+)-Usniacin]	1.11
C[C@H]1Oc2cc(cnc2N)-c2c(nn(C)c2C#N)CN(C)C(=O)c2ccc(F)cc21	1.14
C[C@@H](O)[C@H]1C(=O)N2C(C(=O)O)=C(S[C@@H]3CN[C@H](C(=O)N(C)C)C3)[C@H](C)[C@H]12 [Meropenem]	1.17
CC[C@@]1(O)C(=O)OCc2c1cc1n(c2=O)Cc2cc3c(CN(C)C)c(O)ccc3nc2-1 [Topotecan HCl]	0.556
CC[C@@]1(O)C(=O)OCc2c1cc1n(c2=O)Cc2cc3cc(O)ccc3nc2-1 [(S)-10-Hydroxycamptothecin]	0.137
CCc1c2c(nc3ccc(O)cc13)-c1cc3c(c(=O)n1C2)COC(=O)[C@]3(O)CC	0.176
CC(C)(C(=O)NCC(F)(F)C(F)(F)F)C(=O)N[C@@H]1C(=O)Nc2ccccc2-c2ccccc21	1.04
C[C@]12C=CC(=O)N[C@@H]1CC[C@@H]1[C@@H]2CC[C@]2(C)[C@@H](C(=O)Nc3cc(C(F)(F)F)ccc3C(F)(F)F)CC[C@@H]12 [Dutasteride]	1.12
O=C(COc1ccc(C(=O)c2ccccc2)cc1)NC1CCN(Cc2ccccc2)CC1 [AdipoRon]	1.06
Cc1[nH]nc2ccc(-c3cncc(OC[C@@H](N)Cc4ccccc4)c3)cc12	0.11
O=C(O)Cc1cc(I)c(Oc2ccc(O)c(I)c2)c(I)c1 [Tiratricol]	0.888
CSc1nc2cc(Cl)c(Oc3cccc(Cl)c3Cl)cc2[nH]1 [Triclabendazole]	1.14
O=C(/C=C\n1cnc(-c2cc(C(F)(F)F)cc(C(F)(F)F)c2)n1)N1CC(F)(F)C1	0.32
CC12CC3CC(C)(C1)CC(N)(C3)C2 [Memantine HCl]	1.1
O=C(/C=C/c1cccc(S(=O)(=O)Nc2ccccc2)c1)NO [Belinostat (PXD101)]	0.149
O=C(C=Cc1ccccc1)NC(NC(=S)Nc1ccc(Cl)cc1)C(Cl)(Cl)Cl (stereo not drawn)	1.14
Cn1cc(/C=C/C(=O)c2cccc(F)c2)cc1/C=C/C(=O)NO	1.19
COC(=O)N[C@H](C(=O)N[C@@H](Cc1ccccc1)[C@@H](O)CN(Cc1ccc(-c2ccccn2)cc1)NC(=O)[C@@H](NC(=O)OC)C(C)(C)C)C(C)(C)C [Atazanavir Sulfate]	0.969
